# Legend:
# Test in all cases: PBM binding z-score (relative to random genomic background probes); higher = stronger binding; sequences stand for … in GC…GCGATTGACAGCGTAGAATGAAGG
# [1] = test system: PPARg:RXRa DBDmut IVT, anti-RXR (DBD mutation: RXRa K156A/R161A, NR concentration 270 nM, RXRa partner concentration 90 nM)
# Procedure, shortened: (§1)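 Each nuclear receptor dimer, without ligand, was incubated for 1 h on custom Agilent 4×180K protein-binding microarrays. Binding was detected with antibodies against each partner (one per run), and scanned fluorescence was regression-normalized. The binding z-scores are referenced to random human genomic background probes.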
# [2] = test system: PPARg:RXRa IVT, anti-PPARg (NR concentration 270 nM, RXRa partner concentration 90 nM)
# Procedure, shortened: as §1
# [3] = test system: PPARg DBDmut:RXRa IVT, anti-PPARg (DBD mutation: PPARg1 K132A/R137A, NR concentration 270 nM, RXRa partner concentration 90 nM)
# Procedure, shortened: as §1
# [4] = test system: PPARg DBDmut IVT, anti-PPARg (DBD mutation: PPARg1 K132A/R137A, NR concentration 270 nM)
# Procedure, shortened: as §1
# [5] = test system: PPARg homodimer (NR concentration 180 nM)
# Procedure, shortened: as §1
# [6] = test system: PXR:RXRa (NR concentration 270 nM, RXRa partner concentration 90 nM)
# Procedure, shortened: as §1
# [7] = test system: PXR homodimer (NR concentration 270 nM)
# Procedure, shortened: as §1
# [8] = test system: RARa:RXR (NR concentration 270 nM, RXRa partner concentration 90 nM)
# Procedure, shortened: as §1
# [9] = test system: RARa homodimer (NR concentration 270 nM)
# Procedure, shortened: as §1
# [10] = test system: RARb:RXRa (NR concentration 270 nM, RXRa partner concentration 90 nM)
# Procedure, shortened: as §1
# [11] = test system: RARb homodimer (NR concentration 270 nM)
# Procedure, shortened: as §1
# [12] = test system: RARg:RXRa (NR concentration 270 nM, RXRa partner concentration 90 nM)
# Procedure, shortened: as §1
# [13] = test system: RARg homodimer (NR concentration 270 nM)
# Procedure, shortened: as §1
# [14] = test system: RXRa DBDmut IVT, anti-RXR (DBD mutation: RXRa K156A/R161A, NR concentration 90 nM)
# Procedure, shortened: as §1
# [15] = test system: RXRa homodimer (NR concentration 180 nM)
# Procedure, shortened: as §1
# [16] = test system: THRa:RXRa (NR concentration 90 nM, RXRa partner concentration 90 nM)
# Procedure, shortened: as §1
# [17] = test system: THRa homodimer (NR concentration 90 nM)
# Procedure, shortened: as §1
# [18] = test system: VDR homodimer (NR concentration 270 nM)
# Procedure, shortened: as §1
Sequence,PBM binding z-score [1],PBM binding z-score [2],PBM binding z-score [3],PBM binding z-score [4],PBM binding z-score [5],PBM binding z-score [6],PBM binding z-score [7],PBM binding z-score [8],PBM binding z-score [9],PBM binding z-score [10],PBM binding z-score [11],PBM binding z-score [12],PBM binding z-score [13],PBM binding z-score [14],PBM binding z-score [15],PBM binding z-score [16],PBM binding z-score [17],PBM binding z-score [18]
TCATATAGGTAAAGAGGTGAAAGTCCGTAAGTTA,4.95,5.26,1.1,0.188,1.78,1.23,0.825,1.76,1,1.65,1.56,1.37,0.762,1.73,2.04,1.8,0.621,0.613
ATCTCTAGGTAAGATTCAGTTCAGTGAAGAACGC,0.989,0.954,0.543,0.745,0.75,0.994,1.17,0.657,1.15,0.123,0.59,0.513,0.134,0.381,0.0885,0.976,0.542,1.31
AGTCAAAGTTCATCTAGGTGACGTAAGATATGCT,1.67,4.74,1.64,1.41,3.65,4.98,6.85,3.75,1.44,4.8,3.92,5.42,5.9,4.62,4.44,3.16,0.193,4.86
TCTGCTAGGTCAGTTGGTCGGCTAACGAGCTGCC,2.4,2.52,-0.323,0.245,-0.547,-0.0242,-0.996,0.254,-0.776,3.2,2.21,2.28,3.11,0.384,0.902,1.17,-0.205,-1.1
AGAATGAGGTTCAGATCAGGGAAACAGAATACAT,-0.151,0.433,1.08,0.118,0.165,0.507,0.222,1.41,0.488,0.706,0.405,0.907,0.758,1.63,1.02,2.61,-0.043,1.03
TGAATGAGGTAAAAGATCAGGGAACGTGGCGTCG,0.669,2.02,0.836,-0.202,0.305,-0.0852,-0.139,0.545,-0.524,0.0467,-0.605,0.328,0.294,-0.708,0.851,1.3,-0.2,-0.398
CGTCAAAGTTCAACTAAGGTAACGTGAAGCACGC,0.871,2.2,0.717,0.859,3.36,5.76,4.5,4.34,2.47,5.26,4.14,6.07,6.8,4.62,5.49,5.14,1.68,3.84
TCATATAGGTAAATGCTAGGTGAAGGTCCGATCT,4.03,2.74,1.1,0.608,0.952,0.662,0.475,0.786,1.04,0.552,0.576,0.474,0.349,1.34,0.65,1.43,0.583,0.324
CGAACTAGGTCATTGACAGTACAGTGAATAGTAA,7.66,8.48,3.53,2.28,1.89,1.64,0.291,2.03,0.0313,3.67,2.62,3.89,4.03,2.62,2.48,2.48,0.979,0.986
CGTCAAAGTTGAACTAAGGTAACGTAAAGCACGC,0.422,1.2,1.41,0.838,0.99,2.35,0.717,2.08,0.0339,2.17,1.98,2.06,1.86,0.678,1.68,4.72,1.74,0.519
CATACAAGGTCAGCTAGGCCAGAGTAGGGACGGC,2.49,3.08,1.69,1.12,2.33,2.51,0.612,3.43,1.39,4.89,3.83,5.19,5.79,2.04,4.4,3.54,1.97,1.65
TCTGCTAGGTCAGTTGGTCAACTAACGAGCTGCC,2.83,3.32,0.661,0.786,-0.104,0.269,-0.861,0.622,-0.954,3.27,2.71,2.82,3.64,0.186,1.03,1.43,-0.321,-0.774
ATCTTTAGGTAACCAAGTTCAGTGAATGCCGAAC,2.35,1.85,1.09,1.61,0.811,2.06,1.53,1,0.564,1.31,1.55,0.783,1.04,1.36,0.709,2.07,1.25,2.66
GGAACGAGGGCAAACTTGATAGCATCTGTCGACG,4.42,3.21,0.0378,-0.343,0.366,0.618,0.169,0.525,-0.264,2.16,1.03,1.52,1.62,3.1,1.17,1.09,-0.309,1.61
ACTCGGAGGACAAAGGTCAGAGGTACGCCAGTGA,0.77,3.42,0.61,0.441,3.17,3.86,0.587,4.61,0.603,4.43,4.58,5.98,5.03,0.647,5.39,3.49,0.633,1.68
